# In PubChem BioAssay (NCI):
# About 79,000 compounds went through this panel and 15% of them were active in at least one assay; those are over-represented in the sample as a whole. Unmarked numbers belong to inactive results. The source made the active and inactive calls. Rule as the data show it: active = growth inhibition above about 70%; inactive = the rest.
# Assays:
# [1] = NCI Yeast Anticancer Drug Screen. Data for the sgs1 strain (AID 173);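 also: 0% = growth of vehicle-only control cultures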; conditions: S. cerevisiae sgs1 mutant, stronger effect = higher value
# Method in brief: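 Read-out: yeast growth inhibition relative to vehicle controls, following compound exposure of a strain with a defined DNA repair/cell cycle alteration.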
# [2] = NCI Yeast Anticancer Drug Screen. Data for the mlh1 rad18 strain (AID 175); conditions: S. cerevisiae mlh1 rad18 strain growth inhibition, stronger effect = higher value
# Method in brief: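 Yeast w/ defined DNA-repair lesions; compound exposure; growth vs vehicle controls → % inhibition.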
# [3] = NCI Yeast Anticancer Drug Screen. Data for the rad18 strain (AID 177); conditions: S. cerevisiae rad18 mutant growth inhibition, stronger effect = higher value
# Method in brief: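 Readout: growth inhibition vs vehicle controls. Cells: genetically altered yeast strain, DNA repair defect.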
# [4] = NCI Yeast Anticancer Drug Screen. Data for the rad52 strain (AID 147);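 also: 0% = growth of vehicle-treated control cultures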; conditions: S. cerevisiae rad52 mutant growth inhibition, stronger effect = higher value
# Method in brief: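 Read-out: growth inhibition versus vehicle-treated controls. Cells were a DNA repair-deficient yeast strain treated with compounds.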
# [5] = NCI Yeast Anticancer Drug Screen. Data for the wt1 strain (AID 149);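 also: 0% = growth of vehicle-treated wt1 cultures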; conditions: S. cerevisiae wt1 strain (SPY 50644) growth inhibition, stronger effect = higher value
# Method in brief: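 wt1 yeast, compound-treated; % growth inhibition vs vehicle control.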
# [6] = NCI Yeast Anticancer Drug Screen. Data for the rad50EPP+ strain (AID 151);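 also: 0% = growth of vehicle-treated control cultures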; conditions: S. cerevisiae rad50 mutant strain, stronger effect = higher value
# Method in brief: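 Growth inhibition read against vehicle controls in rad50EPP+ yeast, a strain altered in DNA damage repair, after compound exposure.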
# [7] = NCI Yeast Anticancer Drug Screen. Data for the mgt1 strain (AID 153); conditions: S. cerevisiae mgt1 mutant growth inhibition, stronger effect = higher value
# Method in brief: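 mgt1 yeast grown with test compound; read-out is growth inhibition versus vehicle-treated cultures.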
# [8] = NCI Yeast Anticancer Drug Screen. Data for the rad50 strain (AID 155);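 also: 0% = growth of vehicle-only cultures of the same strain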; conditions: S. cerevisiae rad50 strain growth inhibition, stronger effect = higher value
# Method in brief: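 Genetically altered yeast (DNA repair pathway); compound treatment; growth inhibition vs vehicle ctrl.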
# [9] = NCI Yeast Anticancer Drug Screen. Data for the mec2-1 strain (AID 157); conditions: S. cerevisiae mec2-1 strain, stronger effect = higher value
# Method in brief: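 Yeast mec2-1 mutant treated with compound. Readout: growth inhibition vs vehicle controls.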
# [10] = NCI Yeast Anticancer Drug Screen. Data for the sgs1 mgt1 strain (AID 161);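 also: 0% = growth of cultures given vehicle only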; conditions: S. cerevisiae sgs1 mgt1 strain, stronger effect = higher value
# Method in brief: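 Genetically altered yeast, compound exposure, growth inhibition relative to vehicle.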
# [11] = NCI Yeast Anticancer Drug Screen. Data for the CLN2oe strain (AID 163);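 also: 0% = growth of vehicle-only control cultures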; conditions: S. cerevisiae CLN2oe strain, stronger effect = higher value
# Method in brief: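 Read-out: yeast growth inhibition, expressed relative to vehicle-only controls. The strain bears an engineered cell-cycle alteration.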
# [12] = NCI Yeast Anticancer Drug Screen. Data for the cln2 rad14 strain (AID 165);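 also: 0% = growth equal to vehicle treated cultures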; conditions: S. cerevisiae cln2 rad14 strain, stronger effect = higher value
# Method in brief: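 cln2 rad14 yeast strain; compound exposure; growth inhibition read vs vehicle controls.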
# [13] = NCI Yeast Anticancer Drug Screen. Data for the bub3 strain (AID 167); conditions: S. cerevisiae bub3 mutant strain, stronger effect = higher value
# Method in brief: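 Yeast carrying a defined mutation is treated with each compound, and growth is compared with that of vehicle-exposed cells to give inhibition.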
# [14] = NCI Yeast Anticancer Drug Screen. Data for the mlh1 strain (AID 171);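 also: 0% = growth of vehicle-treated control cultures of the same strain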; conditions: S. cerevisiae mlh1 strain growth inhibition, stronger effect = higher value
# Method in brief: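 Read-out: growth inhibition versus vehicle controls. Strain: engineered yeast with a defined DNA repair or cell cycle defect, compound-treated.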
# [15] = NCI Yeast Anticancer Drug Screen. Data for the rad14 strain (AID 159);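 also: 0% = growth of vehicle-treated control cultures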; conditions: S. cerevisiae rad14 strain growth inhibition, stronger effect = higher value
# Method in brief: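 Test compounds were applied to a repair-deficient yeast strain. Its growth was then compared with that of cultures given vehicle alone, and inhibition was expressed relative to those controls.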
# [16] = NCI Yeast Anticancer Drug Screen. Data for the wt2 strain (AID 169);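 also: 0% = growth of vehicle-treated yeast cultures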; conditions: S. cerevisiae wt2 strain growth inhibition, stronger effect = higher value
# Method in brief: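 Read-out: growth inhibition versus vehicle-treated control cultures after compound exposure of the yeast strain.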
# [17] = at 5.0 µM (retest, dose inferred, filed as 0.5)
# [18] = at 50.0 µM (retest, dose inferred, filed as 5.0)
smiles,measurement,setting,value
Cc1ccc(Cl)cc1NC(=O)OCCN(C)C(=O)Nc1cc(Cl)ccc1C,growth inhibition,[1]; at 1.2 µM,-22%
same,growth inhibition,[1]; at 3.7 µM,-21%
same,growth inhibition,[1]; at 11.0 µM,-23%
same,growth inhibition,[1]; at 33.0 µM,-15%
same,growth inhibition,[1]; at 100.0 µM,8%
same,growth inhibition,[2]; [17],45%
same,growth inhibition,[2]; [18],98% (active)
same,growth inhibition,[2]; at 50.0 µM,62%
same,growth inhibition,[3]; at 1.2 µM,-27%
same,growth inhibition,[3]; at 3.7 µM,-35%
same,growth inhibition,[3]; at 11.0 µM,-33%
same,growth inhibition,[3]; at 33.0 µM,-37%
same,growth inhibition,[3]; at 100.0 µM,15%
Nc1ncc(-c2ccc(Br)cc2)s1,growth inhibition,[4]; at 1.2 µM,20%
same,growth inhibition,[4]; at 3.7 µM,35%
same,growth inhibition,[4]; at 11.0 µM,36%
same,growth inhibition,[4]; at 33.0 µM,92% (active)
same,growth inhibition,[4]; at 100.0 µM,98% (active)
same,growth inhibition,[5]; at 1.2 µM,9%
same,growth inhibition,[5]; at 3.7 µM,17%
same,growth inhibition,[5]; at 11.0 µM,22%
same,growth inhibition,[5]; at 33.0 µM,92% (active)
same,growth inhibition,[5]; at 100.0 µM,98% (active)
same,growth inhibition,[6]; at 1.2 µM,19%
same,growth inhibition,[6]; at 3.7 µM,29%
same,growth inhibition,[6]; at 11.0 µM,47%
same,growth inhibition,[6]; at 33.0 µM,93% (active)
same,growth inhibition,[6]; at 100.0 µM,97% (active)
same,growth inhibition,[7]; at 1.2 µM,1%
same,growth inhibition,[7]; at 3.7 µM,-1%
same,growth inhibition,[7]; at 11.0 µM,2%
same,growth inhibition,[7]; at 33.0 µM,95% (active)
same,growth inhibition,[7]; at 100.0 µM,98% (active)
same,growth inhibition,[8]; at 1.2 µM,7%
same,growth inhibition,[8]; at 3.7 µM,7%
same,growth inhibition,[8]; [17],51%
same,growth inhibition,[8]; at 11.0 µM,13%
same,growth inhibition,[8]; at 33.0 µM,91% (active)
same,growth inhibition,[8]; [18],51%
same,growth inhibition,[8]; at 50.0 µM,89.5% (active)
same,growth inhibition,[8]; at 100.0 µM,97% (active)
same,growth inhibition,[9]; at 1.2 µM,-22%
same,growth inhibition,[9]; at 3.7 µM,-1%
same,growth inhibition,[9]; [17],53%
same,growth inhibition,[9]; at 11.0 µM,-15%
same,growth inhibition,[9]; at 33.0 µM,92% (active)
same,growth inhibition,[9]; [18],55%
same,growth inhibition,[9]; at 50.0 µM,93% (active)
same,growth inhibition,[9]; at 100.0 µM,98% (active)
same,growth inhibition,[10]; [17],18%
same,growth inhibition,[10]; [18],99% (active)
same,growth inhibition,[10]; at 50.0 µM,92.7% (active)
same,growth inhibition,[11]; at 1.2 µM,21%
same,growth inhibition,[11]; at 3.7 µM,3%
same,growth inhibition,[11]; at 11.0 µM,-7%
same,growth inhibition,[11]; at 33.0 µM,90% (active)
same,growth inhibition,[11]; at 100.0 µM,97% (active)
same,growth inhibition,[12]; [17],56%
same,growth inhibition,[12]; [18],99% (active)
same,growth inhibition,[12]; at 50.0 µM,90.3% (active)
same,growth inhibition,[13]; at 1.2 µM,-8%
same,growth inhibition,[13]; at 3.7 µM,-8%
same,growth inhibition,[13]; [17],-18%
same,growth inhibition,[13]; at 11.0 µM,-11%
same,growth inhibition,[13]; at 33.0 µM,82% (active)
same,growth inhibition,[13]; [18],99% (active)
same,growth inhibition,[13]; at 50.0 µM,89.8% (active)
same,growth inhibition,[13]; at 100.0 µM,97% (active)
same,growth inhibition,[14]; at 1.2 µM,-9%
same,growth inhibition,[14]; at 3.7 µM,-14%
same,growth inhibition,[14]; at 11.0 µM,-1%
same,growth inhibition,[14]; at 33.0 µM,94% (active)
same,growth inhibition,[14]; at 100.0 µM,97% (active)
same,growth inhibition,[1]; at 1.2 µM,19%
same,growth inhibition,[1]; at 3.7 µM,26%
same,growth inhibition,[1]; at 11.0 µM,34%
same,growth inhibition,[1]; at 33.0 µM,92% (active)
same,growth inhibition,[1]; at 100.0 µM,97% (active)
same,growth inhibition,[2]; [17],39%
same,growth inhibition,[2]; [18],55%
same,growth inhibition,[2]; at 50.0 µM,89.9% (active)
same,growth inhibition,[3]; at 1.2 µM,-29%
same,growth inhibition,[3]; at 3.7 µM,-30%
same,growth inhibition,[3]; at 11.0 µM,-16%
same,growth inhibition,[3]; at 33.0 µM,91% (active)
same,growth inhibition,[3]; at 100.0 µM,97% (active)
COc1cccc2c1C(=O)c1c(O)c3c(c(O)c1C2=O)CC(O)(C(O)CO)CC3OC1CC(N2CCOCC2)C(O)C(C)O1 (centres undefined),growth inhibition,[4]; at 1.2 µM,96% (active)
same,growth inhibition,[4]; at 3.7 µM,96% (active)
same,growth inhibition,[4]; at 11.0 µM,96% (active)
same,growth inhibition,[4]; at 33.0 µM,96% (active)
same,growth inhibition,[4]; at 100.0 µM,96% (active)
same,growth inhibition,[5]; at 1.2 µM,96% (active)
same,growth inhibition,[5]; at 3.7 µM,96% (active)
same,growth inhibition,[5]; at 11.0 µM,97% (active)
same,growth inhibition,[5]; at 33.0 µM,97% (active)
same,growth inhibition,[5]; at 100.0 µM,97% (active)
same,growth inhibition,[7]; at 1.2 µM,97% (active)
same,growth inhibition,[7]; at 3.7 µM,97% (active)
same,growth inhibition,[7]; at 11.0 µM,97% (active)
same,growth inhibition,[7]; at 33.0 µM,98% (active)
same,growth inhibition,[7]; at 100.0 µM,97% (active)
same,growth inhibition,[8]; at 1.2 µM,96% (active)
same,growth inhibition,[8]; at 3.7 µM,97% (active)
same,growth inhibition,[8]; [17],98% (active)
same,growth inhibition,[8]; at 11.0 µM,97% (active)
same,growth inhibition,[8]; at 33.0 µM,97% (active)
same,growth inhibition,[8]; [18],98% (active)
same,growth inhibition,[8]; at 50.0 µM,56.9%
same,growth inhibition,[8]; at 100.0 µM,97% (active)
same,growth inhibition,[9]; at 1.2 µM,97% (active)
same,growth inhibition,[9]; at 3.7 µM,97% (active)
same,growth inhibition,[9]; [17],99% (active)
same,growth inhibition,[9]; at 11.0 µM,98% (active)
same,growth inhibition,[9]; at 33.0 µM,98% (active)
same,growth inhibition,[9]; [18],99% (active)
same,growth inhibition,[9]; at 50.0 µM,91.3% (active)
same,growth inhibition,[9]; at 100.0 µM,98% (active)
same,growth inhibition,[15]; at 1.2 µM,95% (active)
same,growth inhibition,[15]; at 3.7 µM,96% (active)
same,growth inhibition,[15]; at 11.0 µM,96% (active)
same,growth inhibition,[15]; at 33.0 µM,97% (active)
same,growth inhibition,[15]; at 100.0 µM,97% (active)
same,growth inhibition,[10]; [17],22%
same,growth inhibition,[10]; [18],90% (active)
same,growth inhibition,[10]; at 50.0 µM,91.5% (active)
same,growth inhibition,[11]; at 1.2 µM,96% (active)
same,growth inhibition,[11]; at 3.7 µM,97% (active)
same,growth inhibition,[11]; at 11.0 µM,97% (active)
same,growth inhibition,[11]; at 33.0 µM,98% (active)
same,growth inhibition,[11]; at 100.0 µM,98% (active)
same,growth inhibition,[12]; [17],18%
same,growth inhibition,[12]; [18],61%
same,growth inhibition,[12]; at 50.0 µM,90.8% (active)
same,growth inhibition,[13]; at 1.2 µM,98% (active)
same,growth inhibition,[13]; at 3.7 µM,98% (active)
same,growth inhibition,[13]; [17],25%
same,growth inhibition,[13]; at 11.0 µM,98% (active)
same,growth inhibition,[13]; at 33.0 µM,98% (active)
same,growth inhibition,[13]; [18],93% (active)
same,growth inhibition,[13]; at 50.0 µM,93.5% (active)
same,growth inhibition,[13]; at 100.0 µM,98% (active)
same,growth inhibition,[16]; at 1.2 µM,96% (active)
same,growth inhibition,[16]; at 3.7 µM,97% (active)
same,growth inhibition,[16]; at 11.0 µM,96% (active)
same,growth inhibition,[16]; at 33.0 µM,97% (active)
same,growth inhibition,[16]; at 100.0 µM,98% (active)
same,growth inhibition,[14]; at 1.2 µM,97% (active)
same,growth inhibition,[14]; at 3.7 µM,97% (active)
same,growth inhibition,[14]; at 11.0 µM,97% (active)
same,growth inhibition,[14]; at 33.0 µM,98% (active)
same,growth inhibition,[14]; at 100.0 µM,98% (active)
same,growth inhibition,[1]; at 1.2 µM,97% (active)
same,growth inhibition,[1]; at 3.7 µM,97% (active)
same,growth inhibition,[1]; at 11.0 µM,97% (active)
same,growth inhibition,[1]; at 33.0 µM,98% (active)
same,growth inhibition,[1]; at 100.0 µM,98% (active)
same,growth inhibition,[2]; [17],99% (active)
same,growth inhibition,[2]; [18],98% (active)
same,growth inhibition,[2]; at 50.0 µM,91.1% (active)
same,growth inhibition,[3]; at 1.2 µM,96% (active)
same,growth inhibition,[3]; at 3.7 µM,96% (active)
same,growth inhibition,[3]; at 11.0 µM,97% (active)
same,growth inhibition,[3]; at 33.0 µM,97% (active)
same,growth inhibition,[3]; at 100.0 µM,98% (active)
